# Measured values published in the supplement of paper PMC3334620.
# The full ranking holds about 33,000 sequences; the median of “E-score (-0.5 to 0.5)” is about -0.053, and the highest 2% start at about 0.37. Many of the other results were omitted from the sample, so the highest values are more common in it than they were.
# Biological target: Hap1 (UniProt P0CE41)
# Experiment: PBM E-score (8-mer binding enrichment) (E-score (-0.5 to 0.5)); higher = stronger / more preferred TF binding
# Details: protein concentration: 200 nM; construct: GST-DNA-binding domain
# Experimental: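 Universal 'all 10-mer' protein binding microarrays (Agilent AMADID 015681) probed with GST-tagged S. cerevisiae TFs (full-length or DBD) made by in vitro transcription/translation (PURExpress), about 100-200 nM. Bound TF was detected with fluorescent anti-GST. Each ungapped 8-mer (which stands for itself and its reverse complement) is scored by the PBM enrichment score (E-score), a modified Wilcoxon-Mann-Whitney statistic from -0.5 to +0.5, computed with the Universal PBM Analysis Suite. Scale: above 0.35 generally sequence-specific binding.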
# UniProt P0CE41, sequence (P0CE41 whole entry): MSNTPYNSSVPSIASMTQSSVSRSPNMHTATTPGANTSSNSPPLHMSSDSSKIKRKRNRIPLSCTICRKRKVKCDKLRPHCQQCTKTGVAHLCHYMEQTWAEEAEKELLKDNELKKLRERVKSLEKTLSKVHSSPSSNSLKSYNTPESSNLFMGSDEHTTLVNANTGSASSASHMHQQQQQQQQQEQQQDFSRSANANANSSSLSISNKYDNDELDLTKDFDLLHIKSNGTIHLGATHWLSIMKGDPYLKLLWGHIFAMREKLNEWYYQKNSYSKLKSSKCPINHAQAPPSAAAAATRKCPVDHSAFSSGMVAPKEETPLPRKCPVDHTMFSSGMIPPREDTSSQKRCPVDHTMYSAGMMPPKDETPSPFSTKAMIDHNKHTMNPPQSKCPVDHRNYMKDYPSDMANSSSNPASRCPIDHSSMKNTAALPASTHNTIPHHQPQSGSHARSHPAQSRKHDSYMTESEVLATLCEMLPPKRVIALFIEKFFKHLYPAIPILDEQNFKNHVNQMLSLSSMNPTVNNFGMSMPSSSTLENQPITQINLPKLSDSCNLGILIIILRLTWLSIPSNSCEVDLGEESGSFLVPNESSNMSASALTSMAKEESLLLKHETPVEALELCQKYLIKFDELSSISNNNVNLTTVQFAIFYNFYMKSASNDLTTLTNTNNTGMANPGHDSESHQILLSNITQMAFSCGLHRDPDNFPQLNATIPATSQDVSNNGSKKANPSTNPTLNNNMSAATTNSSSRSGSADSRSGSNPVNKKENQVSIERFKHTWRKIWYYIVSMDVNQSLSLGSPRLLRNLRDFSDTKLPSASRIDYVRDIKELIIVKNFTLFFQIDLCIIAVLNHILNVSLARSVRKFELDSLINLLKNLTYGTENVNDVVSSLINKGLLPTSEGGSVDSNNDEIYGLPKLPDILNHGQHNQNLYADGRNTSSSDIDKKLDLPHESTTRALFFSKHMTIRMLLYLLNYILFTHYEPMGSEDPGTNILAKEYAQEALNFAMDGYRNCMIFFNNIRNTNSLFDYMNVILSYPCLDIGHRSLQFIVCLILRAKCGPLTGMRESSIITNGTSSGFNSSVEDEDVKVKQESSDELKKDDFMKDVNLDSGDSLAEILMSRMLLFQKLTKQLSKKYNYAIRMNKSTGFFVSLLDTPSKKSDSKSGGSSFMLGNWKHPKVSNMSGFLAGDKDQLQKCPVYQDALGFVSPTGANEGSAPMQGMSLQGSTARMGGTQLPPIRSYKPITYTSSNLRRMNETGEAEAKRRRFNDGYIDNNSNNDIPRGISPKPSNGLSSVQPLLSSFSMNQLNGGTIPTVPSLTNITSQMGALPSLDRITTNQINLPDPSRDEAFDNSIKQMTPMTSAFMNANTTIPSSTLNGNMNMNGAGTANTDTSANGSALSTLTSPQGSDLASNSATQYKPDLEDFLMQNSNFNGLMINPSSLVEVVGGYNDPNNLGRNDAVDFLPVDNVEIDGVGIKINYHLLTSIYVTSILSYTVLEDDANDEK
row,Sequence,PBM E-score
1,CAGGACAG,-0.195
2,AGTTGAGC,-0.188
3,CCGTTATC,0.385
4,CGTGTACC,0.11
5,ACGGCGAA,0.0956
6,ACCTCGGA,0.384
7,CTCCAAAC,-0.124
8,CTCCGTAA,0.296
9,CCCGGAGC,0.354
10,CTACCCGA,0.161
11,CCGGGACG,0.199
12,AATCCGAA,0.366
13,CTATCCGC,0.257
14,GCCCTTCA,-0.165
15,TCCCCCGA,0.393
16,CGGGGCAA,0.198
17,AACCGATA,0.421
18,AGCAGCTG,-0.167
19,ACGGACGG,0.244
20,ACTTCGGA,0.403
21,AGATCGGA,0.376
22,ACGATAAC,0.0651
23,GCGGACAA,0.304
24,GGTCCAAC,0.13
25,CGGACTTA,0.488

row,Sequence,PBM E-score
1,AAACCCGG,0.454
2,GACAGAGC,-0.162
3,ATATCGGG,0.436
4,TGATTTAA,0.0921
5,GCGTTGAC,-0.207
6,GCGGCCGA,0.335
7,CCTCCGAG,0.335
8,CTCACCTA,-0.159
9,ACTAGTTC,-0.0373
10,AAATCGGA,0.344
11,CCCTCCGA,0.253
12,CCAATGCA,-0.186
13,ATCCGCCG,0.375
14,GTCACCGA,0.142
15,CGCGAATA,0.182
16,AACCCTCA,-0.135
17,CCCGGCAA,0.401
18,AGATAGCC,0.0418
19,ATGGTCAA,-0.23
20,CGGTTAAC,0.203
21,GACCGGGC,0.331
22,CCCGGAGA,0.428
23,CCCACCGG,0.374
24,CGTCTGAC,-0.045
25,ATCCTCAC,-0.103

row,Sequence,PBM E-score
1,CCTCCGTA,0.246
2,CGCCGAAC,0.344
3,TAGGCTAA,-0.138
4,CGCGGATA,0.309
5,ACCTCCGT,0.286
6,GTTTCGAA,-0.219
7,GCCGAGGA,0.294
8,ACAGCACT,-0.0793
9,AGGAAGTA,0.0541
10,AATCGGGA,0.159
11,AATGCCGT,0.334
12,CAACGCCG,0.264
13,CGTTTGTA,-0.122
14,AACTGTCA,-0.212
15,GCCAAGTA,-0.218
16,CGGGCCTA,0.383
17,ATGAAACG,-0.0187
18,AACTCCGA,0.474
19,AATCCAGT,0.219
20,CGGGGTGA,0.214
21,GCCCCGGC,0.25
22,GGGTTACA,0.0182
23,ACACCCGA,0.305
24,ATCCCGGC,0.339
25,TCCGCCGA,0.425

row,Sequence,PBM E-score
1,AGCTCCGA,0.411
2,CCTTAGGC,-0.184
3,CGTCCGCA,0.228
4,ACTACGCC,-0.098
5,CACCACCC,0.106
6,GTTCCCGA,0.257
7,CCGGGGCC,0.318
8,AATATCCA,0.0415
9,ATCCGTTC,0.233
10,GACAGGGC,-0.0413
11,GCCCCCGA,0.2
12,CCATCAAA,-0.17
13,TAACGGAA,0.375
14,CGCGAGCA,-0.126
15,CTCCCGGA,0.376
16,ACTAGACA,-0.0952
17,CTTTCCGA,0.316
18,AACGCCGT,0.273
19,ATTCCGTA,0.259
20,AAATCCGG,0.475
21,AGTTTCCA,-0.133
22,CTTCTCCA,-0.301
23,CCTTGTCA,-0.311
24,CCGCGGTA,0.303
25,CTACCGGC,0.29

row,Sequence,PBM E-score
1,ATAACTCA,-0.0521
2,GATAGTGC,-0.0408
3,GGATTTAA,0.444
4,CTTCCGGA,0.404
5,ATCCGCAG,0.208
6,AGGCCGGC,0.271
7,CTAAGAGC,-0.0334
8,CCTTCGGA,0.364
9,ACGTTATC,0.17
10,TACTTAGA,-0.362
11,TCCGATAA,0.45
12,AACCCGGA,0.371
13,AAGTCCAA,-0.00743
14,ACGCCTAC,-0.0649
15,AGCGCGGA,0.223
16,CCGGAAGC,0.336
17,CGCGTTGC,0.159
18,AATCCGTC,0.232
19,CCGAAAAG,0.311
20,CTGGACGA,-0.158
21,CGAAAGTA,0.0968
22,CGCCGAGC,0.364
23,CCGTCTGA,-0.0177
24,CTGCCCGA,0.202
25,ATTTCCGC,0.399

row,Sequence,PBM E-score
1,AGCTCGGC,0.354
2,TATATTGA,0.0255
3,CACGCCAA,-0.148
4,CCCGACCG,0.379
5,GACACAAA,0.132
6,ACGTCTGG,-0.202
7,CGGTTTCA,0.263
8,GAAACGTC,-0.0511
9,AATATCGA,0.0281
10,AGGCCGGA,0.336
11,CCCGGGGA,0.359
12,AGTTTCTA,-0.167
13,CAGTGTGC,-0.139
14,AGATTCGA,-0.117
15,CCCTCGTA,-0.0221
16,GCCGGGGA,0.392
17,CGCCGGTA,0.345
18,AATTGCAG,-0.0487
19,TGCTCAAA,-0.145
20,AGGCTCAT,-0.159
21,CTCCCGGC,0.33
22,CAACGGAA,0.285
23,AGTCCGCC,0.292
24,ATCTACGG,0.299
25,TCCCGGCA,0.277

row,Sequence,PBM E-score
1,GTCGGCGA,0.218
2,AGCGGACT,0.287
3,AGGGGTTA,-0.0702
4,CGATCGGA,0.354
5,AGTGCCAT,-0.0559
6,ATTCTCCG,0.394
7,CGGCGGAC,0.38
8,GCTTCATA,-0.0731
9,ATTTGGTC,0.141
10,ATTCCGGG,0.374
11,CCAGCGAA,-0.0597
12,GTACTTCA,0.032
13,ACTCTTGG,-0.22
14,AATACCGG,0.451
15,AGCGGGAA,0.207
16,ATCCGAGG,0.39
17,AATCTCCC,0.00843
18,ATCTATCG,0.268
19,ACGTCCAA,-0.0855
20,GCCGGAGA,0.372
21,CGAGCAAG,-0.182
22,AGTGCTAA,0.0956
